From paper PMC7862700, “An all-to-all approach to the identification of sequence-specific readers for epigenetic DNA modifications on cytosine” come the findings set out here.

What all share (assay): DAPPL (digital affinity profiling via proximity ligation, sequencing); 10 mM Tris-HCl pH 7.5, 50 mM NaCl, 1 mM DTT, 4% glycerol, room temperature, 30 min; GST-TFs on glutathione beads, 16-mer random dsDNA library, 0.1% formaldehyde crosslink after washing; high values mean tight binding
For assay [1], the target named is T1, FEV (Homo sapiens, UniProt Q99581 1-238).
T1 sequence: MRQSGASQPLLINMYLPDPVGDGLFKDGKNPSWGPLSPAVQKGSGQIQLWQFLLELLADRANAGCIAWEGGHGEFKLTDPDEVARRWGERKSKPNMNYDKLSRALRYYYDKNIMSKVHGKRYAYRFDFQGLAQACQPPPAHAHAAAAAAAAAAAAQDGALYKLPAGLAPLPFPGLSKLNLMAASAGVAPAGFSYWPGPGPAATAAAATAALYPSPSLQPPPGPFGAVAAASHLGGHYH
To be noted: protein: recombinant; tags: N-terminal GST; dsDNA, one strand shown. The procedure, abridged:
(§1)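 Each value of binding signal is a hexamer's read frequency for a factor divided by the same hexamer's frequency in the tag-only sample. Barcoded, bead-captured GST fusions of human transcription factors made in yeast were pooled with that sample and incubated with 200 nmole of a random double-stranded 16-mer DNA library in Tris/NaCl/DTT/glycerol buffer at room temperature for 30 min. Washing, 0.1% formaldehyde crosslinking, proximity ligation, PCR and Illumina NextSeq500 sequencing followed.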

Assay [2] addresses ETV5 (Homo sapiens, UniProt P41161 1-510). Particulars: protein: recombinant; tags: N-terminal GST; dsDNA, one strand shown. Put shortly: as §1
Assay [3] deals with HSF1 (Homo sapiens, UniProt Q00613 1-529). Particulars: protein: recombinant; tags: N-terminal GST; chain copies: 3; dsDNA, one strand shown. The procedure, abridged:
as §1

Assay [4] deals with T2, SPIC (Homo sapiens, UniProt Q8N5J4 1-248).
T2 sequence: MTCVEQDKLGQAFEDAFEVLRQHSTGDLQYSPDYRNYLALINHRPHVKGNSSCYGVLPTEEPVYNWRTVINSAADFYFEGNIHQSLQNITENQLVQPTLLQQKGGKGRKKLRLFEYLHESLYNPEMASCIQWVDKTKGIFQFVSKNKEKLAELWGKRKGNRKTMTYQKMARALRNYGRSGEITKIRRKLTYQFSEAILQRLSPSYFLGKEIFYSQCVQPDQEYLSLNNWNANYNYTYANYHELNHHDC
To be noted: protein: recombinant; tags: N-terminal GST; dsDNA, one strand shown. Put shortly:
as §1

Assay [5] deals with ELF4 (Homo sapiens, UniProt Q99607 1-663). Particulars: protein: recombinant; tags: N-terminal GST; dsDNA, one strand shown. Put shortly:
as §1

In assay [6] the target is T3, ELK4 (Homo sapiens, UniProt P28324-2 1-405).
T3 sequence: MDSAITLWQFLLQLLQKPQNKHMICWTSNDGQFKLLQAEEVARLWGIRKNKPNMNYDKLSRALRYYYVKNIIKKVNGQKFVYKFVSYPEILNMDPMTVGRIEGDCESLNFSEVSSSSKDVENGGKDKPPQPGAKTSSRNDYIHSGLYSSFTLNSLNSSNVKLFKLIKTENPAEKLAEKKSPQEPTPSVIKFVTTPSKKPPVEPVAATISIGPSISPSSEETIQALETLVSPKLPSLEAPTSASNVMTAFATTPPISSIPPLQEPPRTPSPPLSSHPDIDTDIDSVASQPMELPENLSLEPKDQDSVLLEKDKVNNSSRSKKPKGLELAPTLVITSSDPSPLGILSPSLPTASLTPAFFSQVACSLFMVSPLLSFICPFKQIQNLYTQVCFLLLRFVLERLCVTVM
To be noted: protein: recombinant; tags: N-terminal GST; dsDNA, one strand shown. Put shortly: as §1

The target in assay [7] is T4, ETV2 (Homo sapiens, UniProt O00321 1-342).
T4 sequence: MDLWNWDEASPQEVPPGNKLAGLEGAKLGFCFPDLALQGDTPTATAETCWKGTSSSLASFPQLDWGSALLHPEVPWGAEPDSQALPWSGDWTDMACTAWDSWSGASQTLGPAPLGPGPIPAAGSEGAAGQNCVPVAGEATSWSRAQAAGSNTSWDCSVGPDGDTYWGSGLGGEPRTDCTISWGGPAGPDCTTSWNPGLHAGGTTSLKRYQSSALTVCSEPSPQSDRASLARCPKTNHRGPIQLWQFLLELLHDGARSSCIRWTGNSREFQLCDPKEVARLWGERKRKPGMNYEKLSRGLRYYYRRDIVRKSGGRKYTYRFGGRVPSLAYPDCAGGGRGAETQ
Particulars: protein: recombinant; tags: N-terminal GST; dsDNA, one strand shown. Put shortly:
as §1

In assay [8] the target is T5, ELF3 (Homo sapiens, UniProt P78545 1-371).
T5 sequence: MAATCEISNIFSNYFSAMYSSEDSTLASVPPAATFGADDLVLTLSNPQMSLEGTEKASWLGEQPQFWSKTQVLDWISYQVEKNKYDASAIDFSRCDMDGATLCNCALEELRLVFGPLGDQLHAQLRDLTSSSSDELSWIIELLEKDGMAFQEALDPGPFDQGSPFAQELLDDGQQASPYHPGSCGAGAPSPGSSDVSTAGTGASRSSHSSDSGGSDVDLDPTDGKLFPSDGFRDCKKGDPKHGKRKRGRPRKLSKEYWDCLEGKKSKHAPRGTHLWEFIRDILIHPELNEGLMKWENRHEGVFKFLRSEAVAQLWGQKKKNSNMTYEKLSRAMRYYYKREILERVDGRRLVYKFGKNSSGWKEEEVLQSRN
Particulars: protein: recombinant; tags: N-terminal GST; dsDNA, one strand shown. The procedure, abridged: as §1

Assay [9] deals with CRX (Homo sapiens, UniProt O43186 1-299). To be noted: protein: recombinant; tags: N-terminal GST; dsDNA, one strand shown. The procedure, abridged: as §1
Chain of CRX (O43186 whole entry): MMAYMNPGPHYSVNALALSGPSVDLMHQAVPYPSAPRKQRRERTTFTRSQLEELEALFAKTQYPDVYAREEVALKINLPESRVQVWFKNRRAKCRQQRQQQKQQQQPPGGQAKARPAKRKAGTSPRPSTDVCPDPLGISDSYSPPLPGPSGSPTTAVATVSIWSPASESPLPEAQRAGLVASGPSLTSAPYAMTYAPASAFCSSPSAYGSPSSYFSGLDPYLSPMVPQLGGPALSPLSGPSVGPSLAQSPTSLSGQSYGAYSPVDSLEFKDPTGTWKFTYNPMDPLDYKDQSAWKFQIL
In assay [10] the target is ETV1 (Homo sapiens, UniProt P50549 1-477). Particulars: protein: recombinant; tags: N-terminal GST; dsDNA, one strand shown. The procedure, abridged:
as §1

The target in assay [11] is T6, ERF (Homo sapiens, UniProt P50548 1-548).
T6 sequence: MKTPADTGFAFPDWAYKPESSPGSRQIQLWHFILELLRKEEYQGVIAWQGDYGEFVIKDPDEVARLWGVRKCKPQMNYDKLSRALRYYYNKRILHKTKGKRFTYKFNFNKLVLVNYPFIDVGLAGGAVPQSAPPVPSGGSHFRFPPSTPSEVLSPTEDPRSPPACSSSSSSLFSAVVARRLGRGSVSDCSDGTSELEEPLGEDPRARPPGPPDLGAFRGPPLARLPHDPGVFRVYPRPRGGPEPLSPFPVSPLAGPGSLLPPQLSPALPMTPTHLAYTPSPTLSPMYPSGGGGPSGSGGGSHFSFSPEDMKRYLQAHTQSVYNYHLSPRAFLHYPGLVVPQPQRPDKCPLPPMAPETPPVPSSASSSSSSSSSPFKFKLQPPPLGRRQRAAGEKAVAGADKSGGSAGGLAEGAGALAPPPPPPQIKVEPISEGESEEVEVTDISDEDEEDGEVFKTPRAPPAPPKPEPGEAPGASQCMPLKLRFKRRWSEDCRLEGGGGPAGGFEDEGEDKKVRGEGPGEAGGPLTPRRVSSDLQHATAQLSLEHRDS
To be noted: protein: recombinant; tags: N-terminal GST; dsDNA, one strand shown. Put shortly: as §1

The target of assay [12] is T7, ETV3L (Homo sapiens, UniProt Q6ZN32 1-361).
T7 sequence: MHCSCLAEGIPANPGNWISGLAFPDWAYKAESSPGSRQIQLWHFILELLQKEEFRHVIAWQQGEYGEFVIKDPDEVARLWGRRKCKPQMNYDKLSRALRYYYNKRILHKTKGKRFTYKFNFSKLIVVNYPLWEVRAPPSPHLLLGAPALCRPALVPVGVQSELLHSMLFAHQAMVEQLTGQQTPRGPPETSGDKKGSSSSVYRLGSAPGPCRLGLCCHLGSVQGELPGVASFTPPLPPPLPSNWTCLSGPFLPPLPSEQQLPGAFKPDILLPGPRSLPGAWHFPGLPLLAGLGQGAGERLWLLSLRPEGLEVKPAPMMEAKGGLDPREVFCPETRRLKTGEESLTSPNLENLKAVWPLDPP
To be noted: protein: recombinant; tags: N-terminal GST; dsDNA, one strand shown. Put shortly: as §1

Assay [13] deals with T8, ETS2 (Homo sapiens, UniProt P15036 1-469).
T8 sequence: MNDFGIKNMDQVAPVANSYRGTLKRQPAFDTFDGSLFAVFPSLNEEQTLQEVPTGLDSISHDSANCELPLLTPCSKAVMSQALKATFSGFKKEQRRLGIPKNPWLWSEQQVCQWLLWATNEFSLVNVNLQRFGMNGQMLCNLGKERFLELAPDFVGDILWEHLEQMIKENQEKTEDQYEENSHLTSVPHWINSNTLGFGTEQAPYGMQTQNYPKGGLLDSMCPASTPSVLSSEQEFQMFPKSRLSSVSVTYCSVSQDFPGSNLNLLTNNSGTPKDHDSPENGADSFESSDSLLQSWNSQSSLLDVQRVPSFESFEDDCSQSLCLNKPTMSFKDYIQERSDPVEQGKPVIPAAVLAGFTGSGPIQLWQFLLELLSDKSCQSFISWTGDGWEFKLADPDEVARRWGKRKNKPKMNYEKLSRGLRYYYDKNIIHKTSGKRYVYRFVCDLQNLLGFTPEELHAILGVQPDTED
Particulars: protein: recombinant; tags: N-terminal GST; dsDNA, one strand shown. The procedure, abridged:
as §1

In assay [14] the target is T9, SPDEF (Homo sapiens, UniProt O95238 1-335).
T9 sequence: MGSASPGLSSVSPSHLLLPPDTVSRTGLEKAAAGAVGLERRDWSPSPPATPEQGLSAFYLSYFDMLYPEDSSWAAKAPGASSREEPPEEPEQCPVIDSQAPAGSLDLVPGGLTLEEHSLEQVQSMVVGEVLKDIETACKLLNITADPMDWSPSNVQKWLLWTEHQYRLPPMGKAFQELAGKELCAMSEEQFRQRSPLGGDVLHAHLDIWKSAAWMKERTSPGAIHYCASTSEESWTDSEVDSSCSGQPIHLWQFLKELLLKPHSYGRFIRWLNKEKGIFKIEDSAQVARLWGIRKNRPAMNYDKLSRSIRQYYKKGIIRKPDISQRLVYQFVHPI
Particulars: protein: recombinant; tags: N-terminal GST; dsDNA, one strand shown. The procedure, abridged: as §1

In assay [15] the target is T10, ETV7 (Homo sapiens, UniProt Q9Y603 1-341).
T10 sequence: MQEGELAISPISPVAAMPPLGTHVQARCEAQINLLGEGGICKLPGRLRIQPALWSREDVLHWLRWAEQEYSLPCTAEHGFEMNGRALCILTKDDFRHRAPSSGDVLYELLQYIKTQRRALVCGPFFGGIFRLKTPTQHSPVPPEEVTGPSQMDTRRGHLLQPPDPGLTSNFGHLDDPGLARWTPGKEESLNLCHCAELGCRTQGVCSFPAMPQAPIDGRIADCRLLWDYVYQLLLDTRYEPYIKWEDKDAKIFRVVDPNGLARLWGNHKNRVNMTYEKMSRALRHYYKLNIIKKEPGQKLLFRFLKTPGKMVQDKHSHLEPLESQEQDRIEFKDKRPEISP
To be noted: protein: recombinant; tags: N-terminal GST; dsDNA, one strand shown. The procedure, abridged: as §1

Assay [16] deals with T11, ELF5 (Homo sapiens, UniProt Q9UKW6-2 1-255).
T11 sequence: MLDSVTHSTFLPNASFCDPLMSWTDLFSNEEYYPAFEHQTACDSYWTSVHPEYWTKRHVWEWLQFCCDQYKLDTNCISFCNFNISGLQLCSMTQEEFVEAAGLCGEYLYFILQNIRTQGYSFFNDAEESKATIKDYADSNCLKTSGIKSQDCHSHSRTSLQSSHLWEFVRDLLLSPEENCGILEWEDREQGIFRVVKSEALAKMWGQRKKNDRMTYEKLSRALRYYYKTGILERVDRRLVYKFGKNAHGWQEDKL
Particulars: protein: recombinant; tags: N-terminal GST; dsDNA, one strand shown. Put shortly:
as §1

Assay [17] has as its target T12, ETV3 (Homo sapiens, UniProt P41162-2 1-143).
T12 sequence: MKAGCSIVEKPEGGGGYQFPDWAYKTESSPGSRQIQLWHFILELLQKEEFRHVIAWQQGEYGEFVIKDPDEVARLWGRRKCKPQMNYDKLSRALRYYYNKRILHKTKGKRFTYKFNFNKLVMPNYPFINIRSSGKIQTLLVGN
To be noted: protein: recombinant; tags: N-terminal GST; dsDNA, one strand shown. Put shortly: as §1

The target of assay [18] is ETV6 (Homo sapiens, UniProt P41212 1-452). Particulars: protein: recombinant; tags: N-terminal GST; dsDNA, one strand shown. The procedure, abridged: as §1
Chain of ETV6 (P41212 whole entry): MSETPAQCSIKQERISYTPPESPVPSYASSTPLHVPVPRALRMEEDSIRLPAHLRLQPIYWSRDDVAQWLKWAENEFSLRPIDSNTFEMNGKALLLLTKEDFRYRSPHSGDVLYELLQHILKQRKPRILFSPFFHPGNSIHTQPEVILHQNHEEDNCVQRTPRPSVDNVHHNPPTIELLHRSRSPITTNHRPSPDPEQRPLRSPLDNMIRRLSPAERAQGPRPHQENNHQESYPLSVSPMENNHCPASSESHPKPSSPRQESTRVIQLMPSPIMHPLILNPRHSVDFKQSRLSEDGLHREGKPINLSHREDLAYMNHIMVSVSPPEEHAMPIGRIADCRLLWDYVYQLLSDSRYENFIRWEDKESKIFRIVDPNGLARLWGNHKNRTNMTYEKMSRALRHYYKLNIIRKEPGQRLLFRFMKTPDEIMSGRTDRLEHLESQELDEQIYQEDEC

Chain of ETV5 (P41161 whole entry): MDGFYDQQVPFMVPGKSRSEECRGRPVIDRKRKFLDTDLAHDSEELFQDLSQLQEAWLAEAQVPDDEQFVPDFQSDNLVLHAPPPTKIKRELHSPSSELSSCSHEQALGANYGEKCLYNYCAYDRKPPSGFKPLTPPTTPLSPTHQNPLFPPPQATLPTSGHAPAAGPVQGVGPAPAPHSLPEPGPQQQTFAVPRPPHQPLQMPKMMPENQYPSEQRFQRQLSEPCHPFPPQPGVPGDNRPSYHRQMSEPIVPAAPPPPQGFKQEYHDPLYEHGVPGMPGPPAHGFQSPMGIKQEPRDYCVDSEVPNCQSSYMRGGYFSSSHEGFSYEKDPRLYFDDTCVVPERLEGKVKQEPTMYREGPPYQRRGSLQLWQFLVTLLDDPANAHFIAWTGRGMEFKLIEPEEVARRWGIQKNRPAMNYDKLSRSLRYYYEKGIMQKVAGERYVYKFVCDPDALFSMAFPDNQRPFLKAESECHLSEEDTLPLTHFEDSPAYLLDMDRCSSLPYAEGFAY
Chain of HSF1 (Q00613 whole entry): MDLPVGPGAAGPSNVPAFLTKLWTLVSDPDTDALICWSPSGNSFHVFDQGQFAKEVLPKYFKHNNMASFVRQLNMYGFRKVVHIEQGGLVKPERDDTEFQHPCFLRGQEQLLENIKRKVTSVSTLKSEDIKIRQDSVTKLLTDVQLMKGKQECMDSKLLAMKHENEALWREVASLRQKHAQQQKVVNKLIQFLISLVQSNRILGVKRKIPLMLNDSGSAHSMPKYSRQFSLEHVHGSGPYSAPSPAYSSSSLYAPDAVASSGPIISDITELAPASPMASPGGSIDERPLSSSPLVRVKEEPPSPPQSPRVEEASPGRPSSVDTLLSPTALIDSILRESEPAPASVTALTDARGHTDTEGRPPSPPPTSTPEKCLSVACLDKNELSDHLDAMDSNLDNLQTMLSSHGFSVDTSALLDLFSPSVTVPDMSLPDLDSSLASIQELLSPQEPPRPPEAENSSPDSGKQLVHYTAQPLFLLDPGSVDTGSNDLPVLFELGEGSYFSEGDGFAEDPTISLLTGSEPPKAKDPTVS
Chain of ELF4 (Q99607 whole entry): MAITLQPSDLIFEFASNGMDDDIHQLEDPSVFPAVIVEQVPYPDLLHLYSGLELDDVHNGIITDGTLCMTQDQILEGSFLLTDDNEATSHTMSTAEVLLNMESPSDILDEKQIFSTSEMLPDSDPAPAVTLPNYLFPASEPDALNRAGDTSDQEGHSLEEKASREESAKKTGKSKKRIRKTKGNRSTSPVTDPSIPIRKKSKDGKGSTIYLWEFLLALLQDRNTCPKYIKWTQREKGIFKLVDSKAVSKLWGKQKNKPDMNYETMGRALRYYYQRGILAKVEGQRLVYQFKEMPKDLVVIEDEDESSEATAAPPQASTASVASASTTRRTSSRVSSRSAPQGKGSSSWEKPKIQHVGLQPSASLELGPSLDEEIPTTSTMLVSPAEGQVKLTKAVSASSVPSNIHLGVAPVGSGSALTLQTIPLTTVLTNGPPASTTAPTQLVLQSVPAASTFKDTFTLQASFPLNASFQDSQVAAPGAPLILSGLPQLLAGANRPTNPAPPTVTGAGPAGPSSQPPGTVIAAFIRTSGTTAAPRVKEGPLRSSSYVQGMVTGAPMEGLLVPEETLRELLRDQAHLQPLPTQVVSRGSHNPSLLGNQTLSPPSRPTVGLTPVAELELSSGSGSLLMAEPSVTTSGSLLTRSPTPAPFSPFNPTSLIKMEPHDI
Chain of ETV1 (P50549 whole entry): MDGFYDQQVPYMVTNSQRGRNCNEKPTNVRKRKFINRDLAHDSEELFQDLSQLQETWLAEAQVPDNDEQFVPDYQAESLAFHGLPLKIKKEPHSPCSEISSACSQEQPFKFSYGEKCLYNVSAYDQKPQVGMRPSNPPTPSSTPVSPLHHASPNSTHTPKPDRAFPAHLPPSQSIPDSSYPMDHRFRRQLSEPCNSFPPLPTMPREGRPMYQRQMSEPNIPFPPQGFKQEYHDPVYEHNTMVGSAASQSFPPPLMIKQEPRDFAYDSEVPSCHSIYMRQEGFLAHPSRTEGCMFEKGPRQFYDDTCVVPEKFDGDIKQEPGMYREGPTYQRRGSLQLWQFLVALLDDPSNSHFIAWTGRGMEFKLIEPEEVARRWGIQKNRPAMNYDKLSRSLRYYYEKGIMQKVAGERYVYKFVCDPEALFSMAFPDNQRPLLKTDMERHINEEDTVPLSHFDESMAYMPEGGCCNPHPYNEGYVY

As for CTCGTT, the binding signal is 1.22 fold enrichment (6-mer frequency, TF over GST control) in [1]; 1.29 fold enrichment (6-mer frequency, TF over GST control) in [2]; 1.24 fold enrichment (6-mer frequency, TF over GST control) in [3]; 1.37 fold enrichment (6-mer frequency, TF over GST control) in [4]; 1.28 fold enrichment (6-mer frequency, TF over GST control) in assay [5]; 1.4 fold enrichment (6-mer frequency, TF over GST control) in [6]. The binding signal in [7] is 1.36 fold enrichment (6-mer frequency, TF over GST control); in assay [8] it was 1.46 fold enrichment (6-mer frequency, TF over GST control); in assay [9] it was 1.1 fold enrichment (6-mer frequency, TF over GST control); in assay [10] it was 1.22 fold enrichment (6-mer frequency, TF over GST control); in assay [11] it was 1.4 fold enrichment (6-mer frequency, TF over GST control); in assay [12], 1.43 fold enrichment (6-mer frequency, TF over GST control). Also, the binding signal in assay [13] is 1.27 fold enrichment (6-mer frequency, TF over GST control); in [14], 1.27 fold enrichment (6-mer frequency, TF over GST control); in [15] it was 1.37 fold enrichment (6-mer frequency, TF over GST control); in assay [16], 1.44 fold enrichment (6-mer frequency, TF over GST control); in [17], 1.25 fold enrichment (6-mer frequency, TF over GST control); in [18], 1.23 fold enrichment (6-mer frequency, TF over GST control).
